Experimental data published in PubChem BioAssay AID1159580 (chemical genetic matrix, 2015).
Out of some 5,500 compounds screened, about 2,000 (36%) were called active. Inconclusive results (about 18%) are left out. Rule as the data show it: active = normalized growth mostly below about 0.91 (no sharp cut-off); inconclusive = no clear call, values can overlap the other calls; inactive = mostly above about 0.92. The list shows a part of the results.

Experiment: chemical genetic growth profiling, strain panel (AID 1159580);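 also: tested at 20 µM; growth read once vehicle control cultures reached saturation at 30 °C; 1 = growth at the plate median or of vehicle wells; lower values mean less growth of the strain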
Conditions: S. cerevisiae deletion strains, growth OD
[1] = locus YAR019C, strain CDC15, hits give low values
[2] = locus YBL105C, strain PKC1, hits give low values
[3] = locus YBR135W, strain CKS1, hits give low values
[4] = locus YBR136W, strain MEC1, hits give low values
[5] = locus YBR160W, strain CDC28, hits give low values
[6] = locus YDL017W, strain CDC7, hits give low values
[7] = locus YDL028C, strain MPS1, hits give low values
[8] = locus YDL101C, strain DUN1, hits give low values
[9] = locus YDL108W, strain KIN28, hits give low values
[10] = locus YDL132W, strain cdc53, hits give low values
[11] = locus YDL214C, strain PRR2, hits give low values
[12] = locus YDR052C, strain DBF4, hits give low values
[13] = locus YDR054C, strain cdc34, hits give low values
[14] = locus YDR226W, strain ADK1, hits give low values
[15] = locus YDR477W, strain SNF1, hits give low values
[16] = locus YER123W, strain YCK3, hits give low values
[17] = locus YER133W, strain GLC7, hits give low values
[18] = locus YFL009W, strain cdc4, hits give low values
[19] = locus YFL029C, strain CAK1, hits give low values
[20] = locus YFR003C, strain YPI1, hits give low values
[21] = locus YFR019W, strain FAB1, hits give low values
[22] = locus YFR028C, strain CDC14, hits give low values
[23] = locus YGR040W, strain KSS1, hits give low values
[24] = locus YGR052W, strain FMP48, hits give low values
[25] = locus YGR092W, strain DBF2, hits give low values
[26] = locus YHR030C, strain SLT2, hits give low values
[27] = locus YHR079C, strain IRE1, hits give low values
[28] = locus YHR082C, strain KSP1, hits give low values
[29] = locus YHR205W, strain SCH9, hits give low values
[30] = locus YIL147C, strain SLN1, hits give low values
[31] = locus YJL095W, strain BCK1, hits give low values
[32] = locus YJL128C, strain PBS2, hits give low values
[33] = locus YJL157C, strain FAR1, hits give low values
[34] = locus YJR016C, strain ILV3, hits give low values
[35] = locus YJR066W, strain TOR1 (second series), hits give low values
[36] = locus YJR066W, strain TOR1, hits give low values
[37] = locus YKL048C, strain ELM1, hits give low values
[38] = locus YKL067W, strain YNK1, hits give low values
[39] = locus YKL101W, strain HSL1, hits give low values
[40] = locus YKL193C, strain SDS22, hits give low values
[41] = locus YKL203C, strain TOR2, hits give low values
[42] = locus YLR113W, strain HOG1, hits give low values
[43] = locus YLR133W, strain CKI1, hits give low values
[44] = locus YLR403W, strain SFP1, hits give low values
[45] = locus YML070W, strain DAK1, hits give low values
[46] = locus YMR001C, strain CDC5, hits give low values
[47] = locus YMR205C, strain PFK2 (second series), hits give low values
[48] = locus YMR277W, strain FCP1, hits give low values
[49] = locus YNL006W, strain LST8, hits give low values
[50] = locus YNL020C, strain ARK1, hits give low values
[51] = locus YNL161W, strain CBK1, hits give low values
[52] = locus YNL183C, strain NPR1, hits give low values
[53] = locus YNL207W, strain RIO2, hits give low values
[54] = locus YNL222W, strain SSU72, hits give low values
[55] = locus YNL307C, strain MCK1 (second series), hits give low values
[56] = locus YOL078W, strain AVO1, hits give low values
[57] = locus YOL136C, strain PFK27, hits give low values
[58] = locus YOR061W, strain CKA2, hits give low values
[59] = locus YOR119C, strain RIO1, hits give low values
[60] = locus YOR231W, strain MKK1, hits give low values
[61] = locus YOR329C, strain SCD5, hits give low values
[62] = locus YPL031C, strain PHO85, hits give low values
[63] = locus YPL153C, strain RAD53, hits give low values
[64] = locus YPL204W, strain HRR25, hits give low values
[65] = locus YPL209C, strain IPL1, hits give low values
[66] = locus YPL256C, strain CLN2, hits give low values
[67] = locus YPR025C, strain CCL1, hits give low values
[68] = locus YPR106W, strain ISR1, hits give low values
[69] = locus YPR111W, strain DBF20, hits give low values
[70] = strain NNK1, hits give low values
[71] = strain TSCII, hits give low values

Measured: normalized growth

CCOC(=O)c1ccc(Cl)c(N=Cc2cc(Cl)cc(Cl)c2O)c1
inactive: [1] 0.955 | [2] 0.967 | [3] 0.943 | [4] 0.956 | [5] 0.948 | [6] 0.95 | [7] 0.946 | [8] 0.974 | [9] 0.953 | [10] 0.951 | [12] 0.959 | [13] 0.957 | [14] 0.969 | [18] 0.949 | [19] 0.951 | [20] 0.946 | [22] 0.969 | [30] 0.946 | [32] 0.964 | [34] 0.956 | [35] 0.622 | [40] 0.95 | [46] 0.955 | [48] 0.954 | [49] 0.951 | [51] 0.951 | [53] 0.956 | [54] 0.951 | [56] 0.956 | [61] 0.958 | [65] 0.954 | [67] 0.947 | [68] 0.961 | [69] 0.958 | [70] 0.957 | [71] 0.957
active: [11] 0.544 | [15] 0.533 | [16] 0.319 | [17] 0.567 | [21] 0.472 | [23] 0.591 | [24] 0.511 | [25] 0.197 | [26] 0.238 | [27] 0.238 | [28] 0.501 | [29] 0.468 | [31] 0.298 | [33] 0.401 | [36] 0.37 | [37] 0.636 | [38] 0.527 | [39] 0.608 | [41] 0.594 | [42] 0.377 | [43] 0.432 | [44] 0.364 | [45] 0.389 | [47] 0.507 | [50] 0.404 | [52] 0.413 | [55] 0.381 | [57] 0.322 | [58] 0.326 | [59] 0.569 | [60] 0.301 | [62] 0.528 | [63] 0.421 | [64] 0.421 | [66] 0.317

CC(=O)c1ccc(Cl)c(N=Cc2cc(Br)cc(Br)c2O)c1
active: [1] 0.107 | [2] 0.0938 | [3] 0.0994 | [4] 0.112 | [5] 0.127 | [6] 0.104 | [7] 0.12 | [8] 0.118 | [9] 0.127 | [10] 0.402 | [11] 0.106 | [12] 0.303 | [13] 0.166 | [14] 0.621 | [15] 0.109 | [16] 0.115 | [17] 0.105 | [18] 0.0929 | [19] 0.0974 | [20] 0.0995 | [21] 0.0995 | [22] 0.102 | [23] 0.103 | [24] 0.128 | [25] 0.102 | [26] 0.141 | [27] 0.124 | [28] 0.134 | [29] 0.00344 | [30] 0.104 | [31] 0.141 | [32] 0.0977 | [33] 0.0879 | [34] 0.0892 | [35] 0.091 | [36] 0.12 | [37] 0.114 | [38] 0.0955 | [39] 0.112 | [40] 0.0908 | [41] 0.113 | [42] 0.161 | [43] 0.0941 | [44] -0.00302 | [45] 0.099 | [46] 0.0969 | [47] 0.0844 | [48] 0.0941 | [49] 0.0893 | [50] 0.103 | [51] 0.0859 | [52] 0.119 | [53] 0.0975 | [54] 0.0926 | [55] 0.103 | [56] 0.0827 | [57] 0.102 | [58] 0.0946 | [59] 0.102 | [60] 0.119 | [61] 0.0861 | [62] 0.105 | [63] 0.0925 | [64] 0.0963 | [65] 0.0856 | [66] 0.144 | [67] 0.0958 | [68] 0.0925 | [69] 0.106 | [70] 0.102 | [71] 0.102
